Results published in PMC5540273 (PLoS ONE, 2017).

What was measured:
Conditions in all cases: concentration: 1 μM, replicates: in singlicate; n = 1
TAOK1 = tested on: TAOK1
TAOK2 = tested on: TAOK2
TAOK3 = tested on: TAOK3
TBK1 = tested on: TBK1
TEC = tested on: TEC
TESK1 = tested on: TESK1
TGFBR1 = tested on: TGFBR1
TGFBR2 = tested on: TGFBR2
TIE1 = tested on: TIE1
TIE2 = tested on: T1, TIE2
T1 construct: gene TEK
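Also: KINOMEscan kinase panel screen.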

Row | Structure (SMILES) | %Inh (TAOK1) | %Inh (TAOK2) | %Inh (TAOK3) | %Inh (TBK1) | %Inh (TEC) | %Inh (TESK1) | %Inh (TGFBR1) | %Inh (TGFBR2) | %Inh (TIE1) | %Inh (TIE2)
1 | COc1cccc(C2=C(Nc3cc(Cl)c(O)c(Cl)c3)C(=O)NC2=O)c1 [SB-390767] | 69% | 0% | 29% | 0% | 1% | 0% | 0% | 30% | 0% | 0%
2 | COC(=O)C(NC(=O)NC1CCN(c2ccnc(Nc3ccc(F)cc3)n2)C1)c1ccccc1 (stereo not shown) [GSK1379712] | 0% | 0% | 0% | 18% | 11% | 0% | 26% | 0% | 0% | 0%
3 | Cc1c(Cn2c(C)c(C)n3c(=O)cc(N4CCOCC4)nc23)cccc1C(F)(F)F [GSK2328680] | 0% | 0% | 0% | 9% | 5% | 22% | 9% | 0% | 54% | 0%
4 | CNc1nc(-c2ccc3c(N)n[nH]c3c2)cc(N2C[C@@H](C(=O)NC3CCCCC3)OC[C@H]2C)n1 [GSK2375584] | 0% | 1% | 0% | 28% | 12% | 11% | 20% | 0% | 2% | 0%
5 | COc1ccc(-c2coc3ccc(-c4nnc(C)o4)cc23)cc1 | 0% | 0% | 0% | 30% | 0% | 8% | 3% | 43% | 0% | 40%
6 | COc1ccc(Nc2nccc(-c3ccc(NC(=O)c4cc5cc(F)ccc5[nH]4)cc3)n2)cc1 [GSK1229496] | 0% | 0% | 0% | 11% | 0% | 7% | 9% | 0% | 0% | 0%
7 | Fc1ccc(-c2nc[nH]c2-c2ccncc2)cc1 [SB-217360] | 0% | 40% | 7% | 48% | 0% | 0% | 37% | 53% | 0% | 3%
8 | COc1ccc(Nc2nccc(N3CCC(NC(=O)c4cc5ccccc5s4)C3)n2)cc1 (stereo not shown) [GSK1379738] | 0% | 0% | 0% | 22% | 12% | 30% | 17% | 0% | 0% | 0%
9 | CNCc1ccc2nc(NC(=O)c3ccc(C(C)(C)C)cc3)cn2c1 | 100% | 22% | 93.2% | 0% | 2% | 0% | 3% | 2% | 6% | 4%
10 | Cn1cncc1C(=O)NC1CCN(c2ccnc(Nc3ccc(F)cc3)n2)C1 (stereo not shown) [GSK1379717] | 0% | 0% | 0% | 9% | 4% | 98.9% | 26% | 0% | 0% | 0%
11 | CNc1cc(-c2ccc3c(N)n[nH]c3c2)nc(N)n1 [GSK2224810] | 56% | 0% | 9% | 9% | 15% | 0% | 36% | 47% | 0% | 0%
12 | Cc1ccc(-c2nc(Nc3ccncc3)c3ccccc3n2)s1 [GSK189015] | 0% | 0% | 5% | 7% | 8% | 61% | 6% | 21% | 19% | 12%
13 | CC[C@@H]1CO[C@H](C(=O)Nc2ccccc2)CN1c1cc(-c2ccc3c(N)n[nH]c3c2)nc(NC)n1 [GSK2376236] | 0% | 1% | 0% | 31% | 0% | 0% | 9% | 0% | 4% | 0%
14 | CS(=O)(=O)Cc1ccc(Nc2nccc(-c3c(-c4cccc(NC(=O)C5CCCCC5)c4)nn4ncccc34)n2)cc1 [GSK350559] | 11% | 0% | 0% | 29% | 29% | 10% | 0% | 0% | 3% | 0%
15 | CS(=O)(=O)CCNCc1nc(-c2ccc3ncnc(Nc4ccc(OCc5ccccc5)c(Cl)c4)c3c2)cs1.Cl [GW582764] | 0% | 0% | 0% | 0% | 0% | 19% | 58% | 0% | 0% | 0%
16 | COc1cccc(NC(=O)Nc2ccc(C)c(-c3ccc(C(=O)Nc4ccncc4)cc3)c2)c1 [GSK1398474] | 0% | 0% | 4% | 29% | 5% | 19% | 0% | 0% | 0% | 0%
17 | Nc1cccc(-c2ccc3c(N)n[nH]c3c2)n1 [GSK2192730] | 1% | 0% | 0% | 18% | 0% | 13% | 3% | 0% | 0% | 0%

Row | Structure (SMILES) | %Inh (TAOK1) | %Inh (TAOK2) | %Inh (TAOK3) | %Inh (TBK1) | %Inh (TEC) | %Inh (TESK1) | %Inh (TGFBR1) | %Inh (TGFBR2) | %Inh (TIE1) | %Inh (TIE2)
18 | COc1cc2ncnc(Nc3cccc(Br)c3)c2cc1OC.Cl [GI230329] | 0% | 0% | 0% | 7% | 0% | 31% | 1% | 0% | 0% | 0%
19 | Cn1cnc2c(N)ncnc21 [SKF-97623] | 0% | 0% | 0% | 0% | 0% | 0% | 9% | 2% | 0% | 0%
20 | Cl.Cl.Cl.N#Cc1ccc(CCNc2nccc(-c3cccc(CN4CCNCC4)c3)n2)cc1 [GSK2137462] | 0% | 2% | 0% | 19% | 0% | 11% | 0% | 0% | 2% | 0%
21 | CC(=O)c1c(C)c2cnc(Nc3ccn(C)n3)nc2n(C2CCCC2)c1=O | 0% | 0% | 0% | 0% | 0% | 4% | 0% | 0% | 0% | 0%
22 | CC(=O)c1cccc(NC(=O)NC2CCN(c3ccnc(Nc4ccc(F)cc4)n3)C2)c1 (stereo not shown) [GSK1379710] | 2% | 0% | 11% | 18% | 4% | 20% | 38% | 0% | 0% | 0%
23 | COc1cccc(CNC(=O)NC2CCN(c3ccnc(Nc4ccc(F)cc4)n3)C2)c1 (stereo not shown) [GSK1379723] | 0% | 0% | 0% | 0% | 7% | 100% | 21% | 0% | 24% | 0%
24 | COc1ccc(Nc2nccc(NCCNC(=O)Nc3cc(C)ccc3C)n2)cc1 [GSK1379899] | 0% | 0% | 1% | 0% | 16% | 7% | 0% | 0% | 0% | 0%
25 | Cc1ccc(NC(=O)Nc2ccccc2F)cc1-c1ccc(C(=O)Nc2ccncc2)cc1 [GSK1398477] | 0% | 0% | 0% | 13% | 24% | 2% | 0% | 13% | 35% | 0%
26 | Cn1cncc1-c1cc2c(Nc3ccc(OCc4ccccc4)cc3)ncnc2cn1 [GW281179] | 0% | 0% | 0% | 0% | 0% | 35% | 0% | 0% | 0% | 0%
27 | COc1ccc2cc(-c3nc(-c4ccccc4C(C)C)[nH]c3-c3ccncc3)ccc2c1 [SB-660566] | 0% | 0% | 0% | 0% | 17% | 32% | 80% | 42% | 69% | 97%
28 | Nc1ncnc2occ(-c3ccc4c(c3)CCN4C(=O)Cc3cc(F)ccc3F)c12 [GSK2645446] | 0% | 6% | 0% | 10% | 0% | 0% | 0% | 0% | 45% | 0%
29 | CS(=O)(=O)CCNCc1nc(-c2ccc3ncnc(Nc4ccc5c(cnn5Cc5ccccc5)c4)c3c2)cs1.Cl.Cl [GW569716] | 0% | 0% | 0% | 0% | 0% | 21% | 27% | 0% | 0% | 0%
30 | COC(=O)c1cccc(NC(=O)NC2CCN(c3ccnc(Nc4ccc(F)cc4)n3)C2)c1 (stereo not shown) [GSK1379725] | 0% | 0% | 0% | 0% | 0% | 15% | 0% | 0% | 0% | 0%
31 | CCn1c(-c2ccccc2)nc2cnccc21 [SB-733416] | 0% | 0% | 1% | 0% | 0% | 9% | 0% | 8% | 0% | 0%
32 | Cc1cccc2c(-c3ccncn3)c(-c3ccc(F)cc3)nn12 [GW515532] | 0% | 0% | 0% | 0% | 0% | 17% | 0% | 23% | 14% | 0%
33 | Cc1c(Cn2c3ccccc3n3c(=O)cc(N4CCOCC4)nc23)cccc1C(F)(F)F [GSK2306394] | 0% | 0% | 0% | 13% | 1% | 0% | 0% | 10% | 6% | 0%
34 | O=c1cc(N2CCOCC2)nc2n(Cc3cccc(Cl)c3Cl)c3ccccc3n12 [GSK2299009] | 0% | 0% | 0% | 22% | 20% | 17% | 0% | 0% | 24% | 5%
